Records with an inconclusive call do not appear. Where a call stands in place of a potency, no number is given. Active and inactive are the calls of the source. The call rests on the fitted dose curve; in most records, active means well fitted cell-killing curve with a large enough effect; inconclusive means small, poorly fitted or top-dose-only effect, or effect the other way; inactive means flat fitted curve, though single readings scatter.
system: OV90; experiment: Primary qHTS to identify gynecologic anti-cancer compounds using libraries of approved drugs and bioactive compounds (AID 1345084); details: Gynecologic cancer cell panel viability, ATPlite luminescence, 48 h; series mostly up to 57.5 µM; further: nearly all actives have a fitted effect of over 55% in size
In short: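 Cell viability after 48 h drug treatment, ATPlite luminescence readout; five doses.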

SMILES | Potency
COCCc1ccccn1 | inactive
OC1(c2ccccc2)CCNCC1 | inactive
O=C1NC(c2ccccc2)(c2ccccc2)C(=O)N1COP(=O)(O)O | inactive
COC(=O)c1cc(Cl)ccc1OC | inactive
COC(=O)CCCCC(CCSS/C(CCO)=C(\C)N(C=O)Cc1cnc(C)nc1N)SC(C)=O (stereo unspecified) | inactive
COc1ccc2nc(SCc3ncc(C)c(OC)c3C)[nH]c2c1 | inactive
Cc1ccc(C(C)OC(=O)C2(C)CCC(C(=O)O)C2(C)C)cc1 (stereo unspecified) | inactive
CN(C)CCN1CCN(c2cccc(Cl)c2)C1=O | inactive
CCOC(=O)C(=O)CCCCCCl | inactive
CCOC(=O)Oc1ccc(CCNC(=O)[C@H](CCSC)NC(C)=O)cc1OC(=O)OCC | inactive
COC(=O)c1cc(Cl)c(NC(C)=O)cc1OC | inactive
CCN1CCN(c2cc(-c3ccc(F)cc3)c3c(n2)CCCCCC3)CC1 | inactive
CCCc1ncc(C(=O)O)s1 | inactive
Cc1coc2ccccc2c1=O | inactive
O=C1CC2(CCCC2)CC(=O)N1 | inactive
COC(=O)/C=C\C(=O)OC | inactive
C#CC(C)(CC)OC(=O)c1ccccc1C(=O)O (stereo unspecified) | inactive
O=C(O)Cn1c(=O)n(Cc2ccc(Br)cc2F)c(=O)c2ccc(Cl)cc21 | inactive

SMILES | Potency
CN1CCN(N)CC1 | inactive
CC(CC(C#N)(c1ccccc1)C(C)C)N(C)C (stereo unspecified) | inactive
CCOC(=O)CN1CCCC1=O | inactive
CC(C)(C)NCC(O)COc1ccccc1OCC1CCCO1 (stereo unspecified) | inactive
CCN(CC)CC(=O)Oc1ccc(NC(C)=O)cc1 | inactive
COC(=O)/C=C(/C)N | inactive
C#Cc1ccc(-c2ccccc2F)cc1 | inactive
NS(=O)(=O)c1cc(C(=O)NN2C[C@H]3[C@H]4CCC(C4)[C@H]3C2)ccc1Cl | inactive
Cc1[nH]cnc1-c1ccc(Cl)cc1 | inactive
c1ccc2c(c1)CCc1ccccc1N2 | inactive
COC(=O)c1cc(S(N)(=O)=O)ccc1OC | inactive
CCOc1ccccc1OCC1CNCCO1 (stereo unspecified) | inactive
O=C(C1CCCCC1)N1CC(=O)N2CCCc3ccccc3C2C1 (stereo unspecified) | inactive
CCn1ccc(NS(=O)(=O)c2ccc(N)cc2)nc1=O | inactive
CSCC[C@H](NC(=O)[C@H](Cc1c[nH]c2ccccc12)NC(=O)CCNC(=O)OC(C)(C)C)C(=O)N[C@@H](CC(=O)O)C(=O)N[C@@H](Cc1ccccc1)C(N)=O | inactive
O=C(O)C(=O)Nc1cccc(-c2nn[nH]n2)c1 | inactive
COc1ccc(CCC(C)=O)cc1 | inactive
COc1cc(S(N)(=O)=O)cc(C(=O)O)c1OC | inactive

Reference: PubChem BioAssay (NCATS)
